Shown are actives, neighbours in structure and some others; about 8.8% of the full set was active somewhere.
HttQ103 aggreg = mutant huntingtin aggregation inhibition | PC12 HttQ103-GFP aggregates, Acumen cytometry, 40 h | Potency, µM (doses to about 46.1 µM), for the others: top-dose activity change, negative = inhibition, usual class: inhibitors | 1.1% of 220,000 active; further: on the % scale 0 is the no-effect control and ±100 the full control effect; nearly all actives have a fitted effect of over 60% in size
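Steps: seed 1500 PC12 HTTQ103-GFP cells/well; add tebufenozide, 100 nM final; add compound titration; add ATPLite reagent; quantify GFP aggregates by laser scanning cytometry.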
ALDH1A1 block = ALDH1A1 (human) enzyme inhibition; AID 1030; Purified ALDH1A1, NADH fluorescence, propionaldehyde substrate; Potency, µM (highest dose often 75.3 µM), without a hit: at the top dose activity, negative = inhibition, most hits filed as inhibitors; 7.3% of 220,000 active; active means well fitted inhibition curve with a large enough effect, not every such curve was filed as active; inconclusive means small, poorly fitted or top-dose-only effect, or another doubt; inactive means no such curve, though single readings can be large or run the other way;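 further: plate controls were no enzyme wells and a reference inhibitor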
Target sequence (P00352 whole entry, looked up): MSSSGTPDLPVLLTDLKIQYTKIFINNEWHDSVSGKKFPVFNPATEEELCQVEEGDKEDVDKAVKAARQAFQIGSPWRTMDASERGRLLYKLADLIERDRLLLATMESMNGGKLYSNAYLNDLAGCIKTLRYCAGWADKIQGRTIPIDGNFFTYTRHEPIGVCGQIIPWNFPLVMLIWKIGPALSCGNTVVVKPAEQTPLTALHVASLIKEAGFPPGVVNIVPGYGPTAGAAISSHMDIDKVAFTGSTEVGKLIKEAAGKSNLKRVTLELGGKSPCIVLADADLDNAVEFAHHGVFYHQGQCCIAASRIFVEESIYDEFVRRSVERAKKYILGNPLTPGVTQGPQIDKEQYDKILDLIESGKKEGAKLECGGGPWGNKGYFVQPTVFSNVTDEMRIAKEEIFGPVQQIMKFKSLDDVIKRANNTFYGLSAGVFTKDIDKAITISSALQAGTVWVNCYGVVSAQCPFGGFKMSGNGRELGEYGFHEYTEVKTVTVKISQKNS
HPGD inh = blocks human HPGD enzyme activity | 4.3% of 150,000 active | Potency, µM, for the others: top-dose activity change, negative = inhibition, hits mostly inhibitors | purified HPGD, NADH fluorescence kinetic, PGE2 substrate; active means well fitted inhibition curve with a large enough effect, not every such curve was filed as active; inconclusive means small, poorly fitted or top-dose-only effect, or another doubt; inactive means no such curve, though single readings can be large or run the other way; further: on the % scale 0 is the no-effect control and ±100 the full control effect
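NADH formation kinetics: reaction with 30 uM PGE2 and 1 mM NAD+ (final), 20 nM enzyme, Tris-HCl pH 8 with Tween 20, after 15 min compound preincubation at room temperature. Fluorescence change, last versus first of five reads.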
HTT ATP protect = Huntington cell model cytoprotection by ATP luminescence | PC12 HTT-Q103 induced, cytoprotection, ATP luminescence, 40 h | 0.14% of 230,000 active | Potency, µM (highest dose often 56.4 µM), for inactives: cytoprotection (ATP increase), most hits filed as activators | AID 1471; further: % of control where 0% means no effect; nearly all actives have a fitted effect of over 45% in size
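Quantitative HTS on tebufenozide-induced (100 nM) PC12 cells expressing HTTQ103 exon 1–GFP; compounds tested as a concentration series; survival measured via cellular ATP.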
Lamin A splicing = LMNA splicing modulation. 0.01% of 200,000 active. AID 1487. Potency, µM (top dose mostly 46.1 µM), inactives show top-dose ratio change, negative = inhibition, actives largely listed as inhibitors. HeLa LMNA splicing GFP/RFP minigene ratio, 48 h; active means well fitted inhibition curve with a large enough effect in the signal ratio, with a control signal flat, not every such curve was filed as active; inconclusive means small, poorly fitted or top-dose-only effect, or effect the other way, or a change in a side signal; the % refers to the signal ratio; further: on the % scale 0 is the no-effect control and ±100 the full control effect
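Read-out is the ratio of GFP to DsRed2 object intensity, acquired by 488 nm laser-scanning cytometry on HeLa lamin A-EGFP minigene reporter cells. Compound incubation 48 hrs at 37 °C in Opti-MEM with 2% FBS; DMSO 0.5% final.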
* hit, by the source's call; [ ] = remark or other dose. Unless noted, the call rests on the fitted dose curve; in most records, active means well fitted curve in the direction sought with a large enough effect; inconclusive means small, poorly fitted or top-dose-only effect, or another doubt; inactive means no such curve, though single readings can be large; an effect the other way counts as inactive or inconclusive. Potency means the concentration at half of the fitted maximal effect.

Results for O=C(COC(=O)c1cnccn1)c1ccc2c(c1)CCCC2 ?
HttQ103 aggreg: -4%; ALDH1A1 block: 28µM*; HPGD inh: -12%; HTT ATP protect: -20%[10 µM]; Lamin A splicing: 14%

How did O=C(O)c1ccc(S(=O)(=O)Nc2ccc(O)c(Sc3nc4ccccc4s3)c2)cc1 do in these assays?
HttQ103 aggreg: 24%; ALDH1A1 block: inconclusive; HTT ATP protect: 10%; Lamin A splicing: 7%[46 µM]

What do the screens show for `CCCCNc1nc(C)nc2c1nc(-c1ccccc1)n2CCN1CCCCC1`?
ALDH1A1 block: inconclusive; HPGD inh: inconclusive; HTT ATP protect: -42%

Results for COc1cc(CNc2ccc3[nH]c(=O)[nH]c3c2)cc(Cl)c1OCc1ccc(F)cc1 ?
Lamin A splicing: -7%[46 µM]

What do the screens show for `O=C(NCC(=O)N(Cc1ccc(F)cc1)C(C(=O)NC1CCCC1)c1ccco1)c1ccco1` (stereo not given)?
HttQ103 aggreg: -10%; ALDH1A1 block: -11%; HPGD inh: -1%; HTT ATP protect: 10%; Lamin A splicing: inconclusive

Results for CC1CCCC(C)N1/N=C/c1ccc(N(C)C)cc1 (stereo not given) ?
HttQ103 aggreg: 17%; ALDH1A1 block: 4µM*; HTT ATP protect: -15%[10 µM]; Lamin A splicing: -12%[46 µM]

How did COc1nc(Cl)cn(-c2ccc(C)cc2)c1=O do in these assays?
HttQ103 aggreg: -19%; ALDH1A1 block: inconclusive; HPGD inh: -21%; Lamin A splicing: inconclusive

What do the screens show for `O=C(NNC(=O)c1cc2cc(Br)ccc2oc1=O)c1ccc(O)cc1O`?
HttQ103 aggreg: 35µM*; ALDH1A1 block: 1%; HTT ATP protect: inconclusive

Results for C=CCc1cc(C(=O)N2CCCCC2)ccc1O ?
HttQ103 aggreg: 22µM*; ALDH1A1 block: inconclusive; HPGD inh: 4µM*; HTT ATP protect: 10%[1.9 µM]; Lamin A splicing: inconclusive

How did Cn1c(=O)c2c(nc(NCc3ccco3)n2C)n(C)c1=O do in these assays?
HttQ103 aggreg: -8%; ALDH1A1 block: -6%; HPGD inh: -6%; HTT ATP protect: 6%; Lamin A splicing: 4%

How did Cc1ccccc1C(=O)NC(=S)Nc1sc2c(c1C#N)CCCC2 do in these assays?
HttQ103 aggreg: -8%; ALDH1A1 block: 6.3µM*; HPGD inh: -24%; HTT ATP protect: -12%[10 µM]; Lamin A splicing: inconclusive

How did O=C(Nc1cccc(Cl)c1)N1CCCC1 do in these assays?
HttQ103 aggreg: -22%; ALDH1A1 block: 18%; HPGD inh: -5%; HTT ATP protect: 23%; Lamin A splicing: 3%

How did Cn1nc(CC(=O)N2CCN(c3ccccc3)CC2)c2ccccc2c1=O do in these assays?
HttQ103 aggreg: -13%; ALDH1A1 block: -3%; HPGD inh: -27%; HTT ATP protect: -10%[0.074 µM]; Lamin A splicing: inconclusive

How did O=C(COc1ccc(OCc2ccccc2)cc1)NN=C1CCCC1 do in these assays?
HttQ103 aggreg: -4%; ALDH1A1 block: 8.9µM*; HTT ATP protect: 6%

How did Cc1ccc(C)c(-c2nc(Cn3c(=O)cc(-c4ccccc4)c4c(C)nn(C)c43)c(C)o2)c1 do in these assays?
Lamin A splicing: -11%[46 µM]

What do the screens show for `C=CCSc1nc2sc3c(c2c(=O)n1CC)CCc1ccccc1-3`?
HttQ103 aggreg: -30%; ALDH1A1 block: 1.6µM*; HPGD inh: 2.2µM*; HTT ATP protect: -10%; Lamin A splicing: 1%

How did c1ccc(Nc2nc3ccccc3[nH]2)nc1 do in these assays?
HttQ103 aggreg: 1%; ALDH1A1 block: inconclusive; HPGD inh: 32µM*; HTT ATP protect: -26%; Lamin A splicing: 10%

How did Cc1ccc(NC(=S)N/N=C2\CCCCC2C)cc1 (stereo not given) do in these assays?
HttQ103 aggreg: -11%; ALDH1A1 block: inconclusive; HTT ATP protect: inconclusive; Lamin A splicing: -2%[46 µM]

What do the screens show for `COc1ccc(F)cc1S(=O)(=O)Nc1ccccc1C(=O)O`?
ALDH1A1 block: -11%; HPGD inh: -10%

What do the screens show for `COc1cccc(CNC(=O)c2ccc3nc(-c4ccccc4)c(-c4ccccc4)nc3c2)c1OC`?
Lamin A splicing: -12%[46 µM]

Results for CNS(=O)(=O)c1cccc(C(=O)OCC(=O)Nc2sc3c(c2C#N)CCCCC3)c1 ?
HttQ103 aggreg: 22%; ALDH1A1 block: 25µM*; HTT ATP protect: 0%[10 µM]; Lamin A splicing: -15%

What do the screens show for `Cn1c(=O)c2c(nc(N3CCCCCC3)n2CC(O)COc2ccccc2)n(C)c1=O` (stereo not given)?
HttQ103 aggreg: 20%; ALDH1A1 block: 1.6µM*; HPGD inh: -9%; HTT ATP protect: -9%[10 µM]; Lamin A splicing: -1%

Results for CCOC(=O)c1c(C)[nH]c(CCC(=O)NCc2ccccc2Cl)c1C ?
Lamin A splicing: 0%[46 µM]

Results for CCOc1ccc(C(=S)N2CCCC2)cc1OC ?
HttQ103 aggreg: 22%; ALDH1A1 block: -8%; HPGD inh: -6%; HTT ATP protect: -2%[10 µM]; Lamin A splicing: 0%

How did N#C/C(=C(/O)COc1ccccc1)c1nc2ccccc2s1 do in these assays?
HttQ103 aggreg: inconclusive; ALDH1A1 block: 9%

What do the screens show for `C[C@H](CCC(=O)NCC(=O)O)C1CC[C@H]2C3CC[C@@H]4C[C@H](O)CC[C@]4(C)C3C[C@H](O)[C@]12C` (stereo not given in full)?
ALDH1A1 block: 4%; HTT ATP protect: -13%

Results for CCOC(=O)C1=C(c2ccccc2)NC(=S)NC1c1ccc(C)c([N+](=O)[O-])c1 (stereo not given) ?
HttQ103 aggreg: 16%; ALDH1A1 block: 0.25µM*; HPGD inh: -18%; HTT ATP protect: 12%[10 µM]; Lamin A splicing: -26%

What do the screens show for `COc1ccc(OC)c(-n2nnnc2SCC(=O)NCCc2ccccc2)c1`?
HttQ103 aggreg: -13%; ALDH1A1 block: 1.3µM*; HPGD inh: -24%; HTT ATP protect: -15%; Lamin A splicing: 1%

How did COc1cccc(OCC(=O)NNC(=S)Nc2ccc(Cl)cc2Cl)c1 do in these assays?
HttQ103 aggreg: 17%; ALDH1A1 block: 2µM*; HTT ATP protect: 5%

Results for O=C(c1ccco1)N1CCC2(CCCN(c3ccncc3)C2)CC1 ?
ALDH1A1 block: 3.5µM*; HPGD inh: -2%; HTT ATP protect: -23%

How did CC(C)c1nc(N2CCN(C(=O)c3ccccc3)CC2)c(C#N)c2c1COC(C)(C)C2 do in these assays?
HttQ103 aggreg: 14µM*; ALDH1A1 block: inconclusive; HPGD inh: inconclusive; HTT ATP protect: -13%; Lamin A splicing: -2%

How did Cc1cc(C)c(Nc2nc3ccccc3n3c(C)nnc23)c(C)c1 do in these assays?
Lamin A splicing: 11%[46 µM]
